Among the data in paper PMC7862700, “An all-to-all approach to the identification of sequence-specific readers for epigenetic DNA modifications on cytosine” are binding signal values, retold here.

Holding throughout (assay): DAPPL (digital affinity profiling via proximity ligation, sequencing); 10 mM Tris-HCl pH 7.5, 50 mM NaCl, 1 mM DTT, 4% glycerol, room temperature, 30 min; GST-TFs on glutathione beads, 16-mer random dsDNA library, 0.1% formaldehyde crosslink after washing; high values mean tight binding
One test concerns the target T1, FLI1 (Homo sapiens, UniProt Q01543 1-452).
T1 sequence: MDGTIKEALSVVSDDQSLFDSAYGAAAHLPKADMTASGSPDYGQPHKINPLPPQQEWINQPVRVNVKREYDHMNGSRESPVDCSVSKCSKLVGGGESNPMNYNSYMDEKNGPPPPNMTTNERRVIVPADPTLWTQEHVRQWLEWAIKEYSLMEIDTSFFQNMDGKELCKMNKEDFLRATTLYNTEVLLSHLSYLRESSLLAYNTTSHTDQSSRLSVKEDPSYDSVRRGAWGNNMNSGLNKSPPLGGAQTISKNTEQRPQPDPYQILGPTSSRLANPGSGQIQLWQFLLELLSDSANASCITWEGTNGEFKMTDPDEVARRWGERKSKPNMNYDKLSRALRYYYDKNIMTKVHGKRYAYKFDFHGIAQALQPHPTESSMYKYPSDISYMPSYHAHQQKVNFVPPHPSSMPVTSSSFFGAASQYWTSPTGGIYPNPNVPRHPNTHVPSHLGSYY
The settings on record: protein: recombinant; tags: N-terminal GST; dsDNA, one strand shown. The procedure, abridged:
(§1)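 Human transcription factors were made in yeast as GST fusions, captured on glutathione beads and barcoded with DNA. With a tag-only sample included, the pool was incubated with 200 nmole of a random double-stranded 16-mer DNA library in Tris/NaCl/DTT/glycerol buffer at room temperature for 30 min, then crosslinked with 0.1% formaldehyde after washing, ligated by proximity, amplified and sequenced. For binding signal, each hexamer's read frequency for a factor is divided by its frequency for the tag-only sample.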

For the next test, the target named is T2, ELK1 (Homo sapiens, UniProt P19419 1-428).
T2 sequence: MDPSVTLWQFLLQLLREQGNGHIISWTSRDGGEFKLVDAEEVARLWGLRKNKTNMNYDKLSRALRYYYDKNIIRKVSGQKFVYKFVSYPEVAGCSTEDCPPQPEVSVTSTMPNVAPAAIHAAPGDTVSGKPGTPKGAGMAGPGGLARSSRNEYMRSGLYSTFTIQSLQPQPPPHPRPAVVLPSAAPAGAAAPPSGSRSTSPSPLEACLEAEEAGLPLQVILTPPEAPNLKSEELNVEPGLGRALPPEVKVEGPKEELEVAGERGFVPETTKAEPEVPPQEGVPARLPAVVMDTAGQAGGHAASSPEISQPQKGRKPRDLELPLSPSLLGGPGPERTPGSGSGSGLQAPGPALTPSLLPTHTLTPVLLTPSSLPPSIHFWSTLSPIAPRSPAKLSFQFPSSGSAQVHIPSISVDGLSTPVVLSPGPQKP
The conditions noted are these: protein: recombinant; tags: N-terminal GST; dsDNA, one strand shown. The procedure, abridged:
as §1

Another test addresses T3, GABPA (Homo sapiens, UniProt Q06546 1-454).
T3 sequence: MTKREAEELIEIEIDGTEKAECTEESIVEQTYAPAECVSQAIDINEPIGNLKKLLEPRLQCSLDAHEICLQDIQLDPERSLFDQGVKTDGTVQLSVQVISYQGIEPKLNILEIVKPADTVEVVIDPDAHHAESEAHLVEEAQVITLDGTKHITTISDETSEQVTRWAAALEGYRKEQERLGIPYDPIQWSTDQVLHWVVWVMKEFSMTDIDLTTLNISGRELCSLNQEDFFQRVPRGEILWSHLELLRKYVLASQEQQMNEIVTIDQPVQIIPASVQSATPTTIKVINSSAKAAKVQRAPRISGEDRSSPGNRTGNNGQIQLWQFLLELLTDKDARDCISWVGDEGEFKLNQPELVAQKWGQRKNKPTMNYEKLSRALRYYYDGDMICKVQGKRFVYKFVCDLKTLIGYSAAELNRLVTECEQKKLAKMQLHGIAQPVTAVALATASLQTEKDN
The settings on record: protein: recombinant; tags: N-terminal GST; dsDNA, one strand shown. The procedure, abridged: as §1

The target in another test is T4, ERG (Homo sapiens, UniProt P11308 1-479).
T4 sequence: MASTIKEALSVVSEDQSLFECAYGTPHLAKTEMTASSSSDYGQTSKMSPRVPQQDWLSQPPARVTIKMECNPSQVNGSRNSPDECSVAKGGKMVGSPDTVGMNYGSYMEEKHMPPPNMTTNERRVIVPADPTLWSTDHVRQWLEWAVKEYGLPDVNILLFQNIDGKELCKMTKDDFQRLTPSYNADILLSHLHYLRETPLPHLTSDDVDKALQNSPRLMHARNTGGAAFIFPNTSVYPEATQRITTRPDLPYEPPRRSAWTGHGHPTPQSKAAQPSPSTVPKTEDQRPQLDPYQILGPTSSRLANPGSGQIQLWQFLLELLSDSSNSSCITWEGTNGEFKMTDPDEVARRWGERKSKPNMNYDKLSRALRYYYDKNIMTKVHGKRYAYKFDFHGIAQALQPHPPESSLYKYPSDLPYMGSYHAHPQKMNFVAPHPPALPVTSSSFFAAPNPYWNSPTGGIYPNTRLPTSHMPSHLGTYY
The settings on record: protein: recombinant; tags: N-terminal GST; dsDNA, one strand shown. The procedure, abridged:
as §1

The target in another test is ELF1 (Homo sapiens, UniProt P32519 1-619). The settings on record: protein: recombinant; tags: N-terminal GST; dsDNA, one strand shown. The procedure, abridged: as §1
Chain of ELF1 (P32519 whole entry): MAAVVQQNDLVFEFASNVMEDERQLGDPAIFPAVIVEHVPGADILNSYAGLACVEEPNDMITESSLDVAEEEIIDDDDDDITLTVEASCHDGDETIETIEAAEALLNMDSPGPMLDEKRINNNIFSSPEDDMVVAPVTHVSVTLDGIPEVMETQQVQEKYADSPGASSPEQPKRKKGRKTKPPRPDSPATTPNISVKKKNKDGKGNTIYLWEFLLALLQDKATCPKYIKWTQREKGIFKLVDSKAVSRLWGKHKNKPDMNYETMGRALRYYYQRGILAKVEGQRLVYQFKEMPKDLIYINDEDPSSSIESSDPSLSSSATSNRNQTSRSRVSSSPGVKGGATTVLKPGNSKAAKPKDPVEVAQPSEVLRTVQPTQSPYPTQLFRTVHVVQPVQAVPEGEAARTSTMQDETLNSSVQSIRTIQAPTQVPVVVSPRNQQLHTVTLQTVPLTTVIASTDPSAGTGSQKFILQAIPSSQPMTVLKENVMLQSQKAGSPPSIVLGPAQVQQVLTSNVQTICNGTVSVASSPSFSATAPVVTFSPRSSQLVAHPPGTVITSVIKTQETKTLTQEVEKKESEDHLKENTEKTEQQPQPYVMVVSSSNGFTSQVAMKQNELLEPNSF
A further test has as its target T5, EHF (Homo sapiens, UniProt Q9NZC4 1-300).
T5 sequence: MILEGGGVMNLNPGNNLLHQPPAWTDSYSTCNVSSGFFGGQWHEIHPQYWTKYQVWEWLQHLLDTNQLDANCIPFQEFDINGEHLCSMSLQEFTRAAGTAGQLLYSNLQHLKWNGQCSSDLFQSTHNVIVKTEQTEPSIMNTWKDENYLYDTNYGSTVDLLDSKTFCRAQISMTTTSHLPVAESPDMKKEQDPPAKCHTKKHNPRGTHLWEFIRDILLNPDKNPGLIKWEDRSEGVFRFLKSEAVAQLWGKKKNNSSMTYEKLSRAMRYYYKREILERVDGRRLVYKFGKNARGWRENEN
The conditions noted are these: protein: recombinant; tags: N-terminal GST; dsDNA, one strand shown. Put shortly:
as §1

The next test has as its target SPI1 (Homo sapiens, UniProt P17947 1-270). The conditions noted are these: protein: recombinant; tags: N-terminal GST; dsDNA, one strand shown. Put shortly: as §1
The next test addresses SPIB (Homo sapiens, UniProt Q01892 1-262). The settings on record: protein: recombinant; tags: N-terminal GST; dsDNA, one strand shown. The procedure, abridged: as §1
The next test has as its target T6, ELK3 (Homo sapiens, UniProt P41970 1-407).
T6 sequence: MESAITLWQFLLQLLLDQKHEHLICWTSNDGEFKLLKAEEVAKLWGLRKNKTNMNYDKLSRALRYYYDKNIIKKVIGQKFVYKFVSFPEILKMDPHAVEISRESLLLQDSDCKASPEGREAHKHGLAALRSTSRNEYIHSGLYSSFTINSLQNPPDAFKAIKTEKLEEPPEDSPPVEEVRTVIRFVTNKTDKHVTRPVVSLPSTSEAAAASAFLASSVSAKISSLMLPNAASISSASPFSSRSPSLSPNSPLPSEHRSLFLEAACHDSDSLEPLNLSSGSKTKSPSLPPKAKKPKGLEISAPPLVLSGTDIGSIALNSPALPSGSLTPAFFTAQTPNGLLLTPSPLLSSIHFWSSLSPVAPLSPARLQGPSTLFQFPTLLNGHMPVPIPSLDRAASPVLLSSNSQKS
The conditions noted are these: protein: recombinant; tags: N-terminal GST; dsDNA, one strand shown. Put shortly:
as §1

A further test concerns the target T7, FEV (Homo sapiens, UniProt Q99581 1-238).
T7 sequence: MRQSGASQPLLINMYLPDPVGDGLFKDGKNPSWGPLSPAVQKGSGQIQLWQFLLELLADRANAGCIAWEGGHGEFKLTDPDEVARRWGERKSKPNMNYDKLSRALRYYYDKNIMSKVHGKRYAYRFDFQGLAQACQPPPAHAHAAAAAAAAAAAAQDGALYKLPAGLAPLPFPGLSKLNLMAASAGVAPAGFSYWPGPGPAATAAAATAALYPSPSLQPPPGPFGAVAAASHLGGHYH
The settings on record: protein: recombinant; tags: N-terminal GST; dsDNA, one strand shown. The procedure, abridged: as §1

For the next test, the target named is ETV5 (Homo sapiens, UniProt P41161 1-510). The conditions noted are these: protein: recombinant; tags: N-terminal GST; dsDNA, one strand shown. Put shortly: as §1
Chain of ETV5 (P41161 whole entry): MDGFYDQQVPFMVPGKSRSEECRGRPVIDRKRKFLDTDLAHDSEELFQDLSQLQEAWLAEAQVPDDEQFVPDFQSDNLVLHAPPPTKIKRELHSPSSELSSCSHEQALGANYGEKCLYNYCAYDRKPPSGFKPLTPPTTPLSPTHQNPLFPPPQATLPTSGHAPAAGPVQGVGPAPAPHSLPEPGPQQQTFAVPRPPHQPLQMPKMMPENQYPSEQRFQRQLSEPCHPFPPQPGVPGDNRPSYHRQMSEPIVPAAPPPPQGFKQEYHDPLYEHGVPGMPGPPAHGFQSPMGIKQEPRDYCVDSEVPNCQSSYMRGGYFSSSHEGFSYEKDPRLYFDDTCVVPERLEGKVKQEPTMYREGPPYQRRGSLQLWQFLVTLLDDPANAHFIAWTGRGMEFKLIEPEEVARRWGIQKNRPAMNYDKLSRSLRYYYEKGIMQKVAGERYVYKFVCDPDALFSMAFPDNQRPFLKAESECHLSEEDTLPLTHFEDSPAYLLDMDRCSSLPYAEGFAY
The target of a further test is HSF1 (Homo sapiens, UniProt Q00613 1-529). The settings on record: protein: recombinant; tags: N-terminal GST; chain copies: 3; dsDNA, one strand shown. The procedure, abridged:
as §1

The target in another test is T8, SPIC (Homo sapiens, UniProt Q8N5J4 1-248).
T8 sequence: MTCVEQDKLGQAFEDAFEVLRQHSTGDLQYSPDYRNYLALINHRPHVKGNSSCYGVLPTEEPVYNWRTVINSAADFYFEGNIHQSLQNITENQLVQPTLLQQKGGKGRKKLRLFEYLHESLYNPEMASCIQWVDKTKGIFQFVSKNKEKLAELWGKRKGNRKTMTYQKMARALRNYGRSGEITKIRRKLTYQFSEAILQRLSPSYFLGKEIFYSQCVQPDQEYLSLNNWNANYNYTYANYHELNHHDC
The settings on record: protein: recombinant; tags: N-terminal GST; dsDNA, one strand shown. The procedure, abridged:
as §1

The next test concerns the target ELF4 (Homo sapiens, UniProt Q99607 1-663). The conditions noted are these: protein: recombinant; tags: N-terminal GST; dsDNA, one strand shown. Put shortly:
as §1

For the next test, the target named is T9, ELK4 (Homo sapiens, UniProt P28324-2 1-405).
T9 sequence: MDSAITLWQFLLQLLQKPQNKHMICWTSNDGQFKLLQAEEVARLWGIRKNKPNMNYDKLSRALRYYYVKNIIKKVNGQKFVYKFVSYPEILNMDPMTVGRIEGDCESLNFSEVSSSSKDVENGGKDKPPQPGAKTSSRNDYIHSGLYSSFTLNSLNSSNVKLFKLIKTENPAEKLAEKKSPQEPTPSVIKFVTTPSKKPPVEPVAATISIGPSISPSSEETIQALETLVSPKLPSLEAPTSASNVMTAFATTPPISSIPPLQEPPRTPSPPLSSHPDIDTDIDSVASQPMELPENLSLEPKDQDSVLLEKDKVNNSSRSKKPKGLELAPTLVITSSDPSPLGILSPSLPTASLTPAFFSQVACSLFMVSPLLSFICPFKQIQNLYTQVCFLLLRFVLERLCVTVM
The conditions noted are these: protein: recombinant; tags: N-terminal GST; dsDNA, one strand shown. The procedure, abridged:
as §1

For the next test, the target named is T10, ETV2 (Homo sapiens, UniProt O00321 1-342).
T10 sequence: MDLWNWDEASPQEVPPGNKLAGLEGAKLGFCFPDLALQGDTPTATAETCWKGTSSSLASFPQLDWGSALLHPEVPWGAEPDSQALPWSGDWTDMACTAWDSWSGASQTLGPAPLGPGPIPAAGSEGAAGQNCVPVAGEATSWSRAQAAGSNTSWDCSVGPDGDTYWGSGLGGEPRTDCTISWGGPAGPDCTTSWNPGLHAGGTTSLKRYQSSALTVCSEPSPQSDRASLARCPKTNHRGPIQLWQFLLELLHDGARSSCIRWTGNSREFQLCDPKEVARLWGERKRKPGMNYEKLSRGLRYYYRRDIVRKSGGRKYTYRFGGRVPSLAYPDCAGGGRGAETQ
The settings on record: protein: recombinant; tags: N-terminal GST; dsDNA, one strand shown. The procedure, abridged:
as §1

For a further test, the target named is T11, ELF3 (Homo sapiens, UniProt P78545 1-371).
T11 sequence: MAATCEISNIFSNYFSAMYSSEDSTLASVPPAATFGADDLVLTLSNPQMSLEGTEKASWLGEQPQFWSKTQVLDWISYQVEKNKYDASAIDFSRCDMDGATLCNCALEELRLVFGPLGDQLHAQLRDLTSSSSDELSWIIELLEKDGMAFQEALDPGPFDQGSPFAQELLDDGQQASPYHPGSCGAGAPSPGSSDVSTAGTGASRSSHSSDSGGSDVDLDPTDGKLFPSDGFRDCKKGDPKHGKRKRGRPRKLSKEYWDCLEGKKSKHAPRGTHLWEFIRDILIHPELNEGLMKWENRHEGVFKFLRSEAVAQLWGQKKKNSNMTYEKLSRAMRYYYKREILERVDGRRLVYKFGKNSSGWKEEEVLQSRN
The settings on record: protein: recombinant; tags: N-terminal GST; dsDNA, one strand shown. Put shortly: as §1

Another test concerns the target CRX (Homo sapiens, UniProt O43186 1-299). The conditions noted are these: protein: recombinant; tags: N-terminal GST; dsDNA, one strand shown. The procedure, abridged: as §1
A further test deals with ETV1 (Homo sapiens, UniProt P50549 1-477). The settings on record: protein: recombinant; tags: N-terminal GST; dsDNA, one strand shown. Put shortly: as §1
Chain of ETV1 (P50549 whole entry): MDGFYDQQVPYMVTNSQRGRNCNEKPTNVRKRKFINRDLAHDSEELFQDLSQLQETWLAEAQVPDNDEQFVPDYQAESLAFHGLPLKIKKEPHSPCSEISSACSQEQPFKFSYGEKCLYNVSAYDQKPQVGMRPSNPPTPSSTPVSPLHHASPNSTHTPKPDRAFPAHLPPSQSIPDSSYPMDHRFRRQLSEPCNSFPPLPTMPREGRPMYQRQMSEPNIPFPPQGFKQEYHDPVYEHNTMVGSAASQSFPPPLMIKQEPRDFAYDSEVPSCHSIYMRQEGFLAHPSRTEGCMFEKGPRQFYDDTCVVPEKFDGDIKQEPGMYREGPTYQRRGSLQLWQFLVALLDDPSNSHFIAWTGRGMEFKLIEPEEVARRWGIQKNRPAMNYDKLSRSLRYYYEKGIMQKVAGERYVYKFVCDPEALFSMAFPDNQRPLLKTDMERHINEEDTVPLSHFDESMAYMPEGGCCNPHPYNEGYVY

Chain of CRX (O43186 whole entry): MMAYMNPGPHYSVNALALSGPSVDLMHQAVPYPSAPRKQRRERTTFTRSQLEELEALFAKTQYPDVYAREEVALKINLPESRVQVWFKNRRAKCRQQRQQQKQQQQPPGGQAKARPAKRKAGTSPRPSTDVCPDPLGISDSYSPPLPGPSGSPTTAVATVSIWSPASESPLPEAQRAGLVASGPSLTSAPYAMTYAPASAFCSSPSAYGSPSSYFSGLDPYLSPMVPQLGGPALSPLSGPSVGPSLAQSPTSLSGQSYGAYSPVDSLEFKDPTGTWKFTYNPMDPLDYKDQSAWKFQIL
Chain of ELF4 (Q99607 whole entry): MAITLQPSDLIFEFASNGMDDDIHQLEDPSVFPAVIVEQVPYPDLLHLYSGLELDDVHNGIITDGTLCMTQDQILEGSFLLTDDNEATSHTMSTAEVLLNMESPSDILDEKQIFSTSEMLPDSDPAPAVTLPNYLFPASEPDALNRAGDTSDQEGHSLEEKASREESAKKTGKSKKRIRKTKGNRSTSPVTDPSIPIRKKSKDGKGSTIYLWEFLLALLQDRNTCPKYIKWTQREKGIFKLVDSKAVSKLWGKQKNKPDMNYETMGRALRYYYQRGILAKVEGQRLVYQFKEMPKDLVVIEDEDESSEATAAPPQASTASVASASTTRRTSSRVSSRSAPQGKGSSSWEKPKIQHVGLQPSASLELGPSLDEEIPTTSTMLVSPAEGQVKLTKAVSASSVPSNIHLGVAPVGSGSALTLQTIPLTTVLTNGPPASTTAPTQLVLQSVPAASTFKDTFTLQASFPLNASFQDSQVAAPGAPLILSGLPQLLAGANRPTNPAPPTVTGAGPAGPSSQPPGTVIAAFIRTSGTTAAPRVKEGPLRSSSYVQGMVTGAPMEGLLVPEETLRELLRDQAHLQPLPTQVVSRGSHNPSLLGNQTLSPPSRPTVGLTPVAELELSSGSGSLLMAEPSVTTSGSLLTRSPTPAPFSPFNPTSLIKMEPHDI
Chain of SPIB (Q01892 whole entry): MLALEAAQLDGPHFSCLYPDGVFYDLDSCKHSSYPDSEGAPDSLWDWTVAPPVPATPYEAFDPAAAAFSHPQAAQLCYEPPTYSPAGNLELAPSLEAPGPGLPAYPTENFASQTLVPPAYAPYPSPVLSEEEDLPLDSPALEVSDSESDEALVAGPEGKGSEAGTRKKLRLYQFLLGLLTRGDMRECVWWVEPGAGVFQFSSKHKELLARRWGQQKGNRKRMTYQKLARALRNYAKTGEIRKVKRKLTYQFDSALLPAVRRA
Chain of HSF1 (Q00613 whole entry): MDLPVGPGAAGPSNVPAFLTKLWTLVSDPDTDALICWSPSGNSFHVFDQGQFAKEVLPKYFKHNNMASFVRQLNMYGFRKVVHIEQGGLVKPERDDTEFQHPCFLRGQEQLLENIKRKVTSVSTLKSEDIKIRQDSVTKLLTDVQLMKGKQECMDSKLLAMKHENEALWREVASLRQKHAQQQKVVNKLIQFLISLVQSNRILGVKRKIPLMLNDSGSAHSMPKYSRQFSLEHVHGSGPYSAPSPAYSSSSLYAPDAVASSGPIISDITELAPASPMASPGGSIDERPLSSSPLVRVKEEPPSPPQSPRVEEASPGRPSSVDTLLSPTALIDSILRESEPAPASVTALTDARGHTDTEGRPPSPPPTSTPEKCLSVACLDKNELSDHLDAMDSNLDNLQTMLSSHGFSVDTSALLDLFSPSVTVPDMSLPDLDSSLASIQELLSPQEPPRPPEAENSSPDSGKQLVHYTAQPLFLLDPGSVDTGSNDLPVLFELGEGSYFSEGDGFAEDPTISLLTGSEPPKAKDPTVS

With CTTGTG, the binding signal is 1.57 fold enrichment (6-mer frequency, TF over GST control) with FLI1; 1.58 fold enrichment (6-mer frequency, TF over GST control) in the test with ELK1; 1.45 fold enrichment (6-mer frequency, TF over GST control) in the test with GABPA; 1.45 fold enrichment (6-mer frequency, TF over GST control) with ERG; 1.46 fold enrichment (6-mer frequency, TF over GST control) with ELF1; 1.44 fold enrichment (6-mer frequency, TF over GST control) with EHF. For the same sequence, the binding signal with SPI1 is 1.46 fold enrichment (6-mer frequency, TF over GST control); in the test with SPIB, 1.68 fold enrichment (6-mer frequency, TF over GST control); in the test with ELK3, 1.6 fold enrichment (6-mer frequency, TF over GST control); in the test with FEV it was 1.39 fold enrichment (6-mer frequency, TF over GST control); with ETV5, 1.51 fold enrichment (6-mer frequency, TF over GST control); with HSF1 it was 1.25 fold enrichment (6-mer frequency, TF over GST control). Besides, the binding signal was 1.45 fold enrichment (6-mer frequency, TF over GST control) with SPIC; 1.59 fold enrichment (6-mer frequency, TF over GST control) with ELF4; 1.26 fold enrichment (6-mer frequency, TF over GST control) with ELK4; 1.44 fold enrichment (6-mer frequency, TF over GST control) with ETV2; 1.5 fold enrichment (6-mer frequency, TF over GST control) in the test with ELF3; 1.25 fold enrichment (6-mer frequency, TF over GST control) in the test with CRX. Further, the binding signal with ETV1 was 1.44 fold enrichment (6-mer frequency, TF over GST control).
